Test results: ChEMBL document CHEMBL5724796, “Tm Shift (DSF) assay results for EUbOPEN Chemogenomics Library” (2024)

Assays:
Settings in all cases: Compound concentration 20.0 uM
[1] = biological target: Tyrosine-protein kinase ABL1 (Homo sapiens) (UniProt P00519)
[2] = biological target: Bromodomain-containing protein 4 (Homo sapiens) (UniProt O60885)
[3] = biological target: Cyclin-dependent kinase 2 (Homo sapiens) (UniProt P24941)
[4] = biological target: Casein kinase I isoform delta (Homo sapiens) (UniProt P48730)
[5] = biological target: Glycogen synthase kinase-3 beta (Homo sapiens) (UniProt P49841)
[6] = biological target: Mitogen-activated protein kinase 1 (Homo sapiens) (UniProt P28482)
[7] = biological target: T1, Aurora kinase A (Homo sapiens) (UniProt O14965)
T1 sequence (whole entry): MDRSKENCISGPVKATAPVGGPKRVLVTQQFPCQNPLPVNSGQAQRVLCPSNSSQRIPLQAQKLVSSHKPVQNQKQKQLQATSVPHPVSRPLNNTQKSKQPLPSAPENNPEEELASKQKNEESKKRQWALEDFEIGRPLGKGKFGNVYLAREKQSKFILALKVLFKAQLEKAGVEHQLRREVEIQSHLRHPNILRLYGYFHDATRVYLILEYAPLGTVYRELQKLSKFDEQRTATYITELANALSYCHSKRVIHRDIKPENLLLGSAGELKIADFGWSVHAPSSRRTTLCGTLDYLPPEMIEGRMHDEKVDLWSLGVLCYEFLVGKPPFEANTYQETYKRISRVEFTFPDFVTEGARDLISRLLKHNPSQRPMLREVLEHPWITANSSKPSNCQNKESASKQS

[8] = biological target: T2, Transcription intermediary factor 1-alpha (Homo sapiens) (UniProt O15164)
T2 sequence (whole entry): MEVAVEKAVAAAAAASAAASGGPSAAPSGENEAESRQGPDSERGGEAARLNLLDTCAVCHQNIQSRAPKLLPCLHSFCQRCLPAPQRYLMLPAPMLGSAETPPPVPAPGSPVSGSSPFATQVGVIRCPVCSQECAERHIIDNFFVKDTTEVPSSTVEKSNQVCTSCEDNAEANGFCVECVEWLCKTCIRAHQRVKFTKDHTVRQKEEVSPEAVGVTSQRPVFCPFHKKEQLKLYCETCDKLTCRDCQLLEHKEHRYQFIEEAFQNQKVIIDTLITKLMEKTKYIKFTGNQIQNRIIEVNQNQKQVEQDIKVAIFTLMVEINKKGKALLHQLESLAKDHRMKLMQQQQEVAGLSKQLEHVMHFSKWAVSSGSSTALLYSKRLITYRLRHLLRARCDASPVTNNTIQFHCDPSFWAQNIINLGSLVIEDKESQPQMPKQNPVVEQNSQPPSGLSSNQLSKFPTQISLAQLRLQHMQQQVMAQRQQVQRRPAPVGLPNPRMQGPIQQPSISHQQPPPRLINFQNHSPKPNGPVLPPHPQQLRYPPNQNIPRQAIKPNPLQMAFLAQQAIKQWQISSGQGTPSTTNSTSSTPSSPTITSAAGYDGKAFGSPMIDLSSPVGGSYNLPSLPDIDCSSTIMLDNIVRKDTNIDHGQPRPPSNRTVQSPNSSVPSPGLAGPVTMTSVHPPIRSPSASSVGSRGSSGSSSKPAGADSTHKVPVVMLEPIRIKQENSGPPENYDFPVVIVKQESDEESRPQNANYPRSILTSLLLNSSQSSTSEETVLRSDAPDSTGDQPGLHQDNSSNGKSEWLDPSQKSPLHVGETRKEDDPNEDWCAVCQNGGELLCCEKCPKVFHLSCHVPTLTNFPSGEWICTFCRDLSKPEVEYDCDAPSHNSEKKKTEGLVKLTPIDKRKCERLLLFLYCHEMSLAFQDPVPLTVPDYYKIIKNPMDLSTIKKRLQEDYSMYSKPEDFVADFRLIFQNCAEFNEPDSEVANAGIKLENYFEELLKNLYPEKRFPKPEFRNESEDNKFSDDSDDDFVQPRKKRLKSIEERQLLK

Sequence of Casein kinase I isoform delta (Homo sapiens) (P48730 whole entry, looked up, canonical isoform): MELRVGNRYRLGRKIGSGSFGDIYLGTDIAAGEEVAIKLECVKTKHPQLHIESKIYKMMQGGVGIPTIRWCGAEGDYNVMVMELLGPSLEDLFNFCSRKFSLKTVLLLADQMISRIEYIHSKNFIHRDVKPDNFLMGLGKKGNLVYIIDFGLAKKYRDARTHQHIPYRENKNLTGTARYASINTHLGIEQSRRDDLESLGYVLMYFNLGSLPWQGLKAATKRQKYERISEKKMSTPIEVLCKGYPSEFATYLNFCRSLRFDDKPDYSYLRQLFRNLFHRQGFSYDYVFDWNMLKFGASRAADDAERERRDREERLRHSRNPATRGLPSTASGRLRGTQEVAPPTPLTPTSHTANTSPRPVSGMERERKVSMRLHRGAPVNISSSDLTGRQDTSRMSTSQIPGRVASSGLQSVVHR
Sequence of Mitogen-activated protein kinase 1 (Homo sapiens) (P28482 whole entry): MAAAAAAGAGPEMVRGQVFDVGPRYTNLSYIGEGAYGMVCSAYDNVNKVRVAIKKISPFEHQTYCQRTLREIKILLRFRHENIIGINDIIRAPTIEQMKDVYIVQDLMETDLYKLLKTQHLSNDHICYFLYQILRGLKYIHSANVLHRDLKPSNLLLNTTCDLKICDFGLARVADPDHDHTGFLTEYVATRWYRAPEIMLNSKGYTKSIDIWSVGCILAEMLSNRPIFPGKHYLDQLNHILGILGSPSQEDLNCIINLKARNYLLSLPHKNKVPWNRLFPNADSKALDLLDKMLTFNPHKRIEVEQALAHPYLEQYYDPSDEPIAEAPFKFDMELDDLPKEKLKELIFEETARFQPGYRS
Sequence of Tyrosine-protein kinase ABL1 (Homo sapiens) (P00519 whole entry): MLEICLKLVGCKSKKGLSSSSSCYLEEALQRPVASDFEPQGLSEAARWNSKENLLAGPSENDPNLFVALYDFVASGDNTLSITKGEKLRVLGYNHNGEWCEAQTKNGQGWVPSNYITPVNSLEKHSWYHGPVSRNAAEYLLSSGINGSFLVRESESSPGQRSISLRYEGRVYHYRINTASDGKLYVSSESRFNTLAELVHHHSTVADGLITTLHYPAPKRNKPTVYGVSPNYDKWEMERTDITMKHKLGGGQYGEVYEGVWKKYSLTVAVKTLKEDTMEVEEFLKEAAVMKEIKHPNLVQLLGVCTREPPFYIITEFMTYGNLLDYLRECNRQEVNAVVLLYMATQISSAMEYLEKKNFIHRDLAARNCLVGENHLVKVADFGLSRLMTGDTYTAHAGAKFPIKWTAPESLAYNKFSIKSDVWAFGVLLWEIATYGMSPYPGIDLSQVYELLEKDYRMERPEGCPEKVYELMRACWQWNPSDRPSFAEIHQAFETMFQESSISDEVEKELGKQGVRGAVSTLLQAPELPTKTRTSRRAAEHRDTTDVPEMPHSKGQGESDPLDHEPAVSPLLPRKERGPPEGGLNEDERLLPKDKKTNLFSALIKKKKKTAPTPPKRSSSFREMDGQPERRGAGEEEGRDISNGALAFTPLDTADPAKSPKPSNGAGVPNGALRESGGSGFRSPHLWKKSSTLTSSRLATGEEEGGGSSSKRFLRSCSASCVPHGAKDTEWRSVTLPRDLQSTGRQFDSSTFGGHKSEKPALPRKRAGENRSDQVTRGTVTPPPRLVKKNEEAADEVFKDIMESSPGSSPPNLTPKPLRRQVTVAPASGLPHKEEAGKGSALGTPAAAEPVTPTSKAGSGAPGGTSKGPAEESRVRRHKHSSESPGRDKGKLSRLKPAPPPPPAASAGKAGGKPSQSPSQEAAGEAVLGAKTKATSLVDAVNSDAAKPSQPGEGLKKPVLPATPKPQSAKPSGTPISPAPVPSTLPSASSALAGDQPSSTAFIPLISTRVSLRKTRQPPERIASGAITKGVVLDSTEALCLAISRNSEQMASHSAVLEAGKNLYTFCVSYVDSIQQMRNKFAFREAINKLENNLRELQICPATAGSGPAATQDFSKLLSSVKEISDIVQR
Sequence of Glycogen synthase kinase-3 beta (Homo sapiens) (P49841 whole entry, looked up): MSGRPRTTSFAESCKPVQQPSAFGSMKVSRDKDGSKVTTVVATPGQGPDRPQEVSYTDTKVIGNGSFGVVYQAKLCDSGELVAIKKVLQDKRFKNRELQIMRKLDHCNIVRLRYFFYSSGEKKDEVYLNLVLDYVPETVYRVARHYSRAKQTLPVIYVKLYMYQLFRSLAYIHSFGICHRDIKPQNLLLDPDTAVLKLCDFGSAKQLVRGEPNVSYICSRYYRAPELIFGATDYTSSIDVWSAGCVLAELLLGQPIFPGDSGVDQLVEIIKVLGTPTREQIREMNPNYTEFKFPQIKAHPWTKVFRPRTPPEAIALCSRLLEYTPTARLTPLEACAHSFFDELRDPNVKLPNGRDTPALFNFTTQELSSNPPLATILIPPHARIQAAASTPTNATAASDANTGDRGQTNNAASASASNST

Compound	ΔTm [1] [°C]	ΔTm [2] [°C]	ΔTm [3] [°C]	ΔTm [4] [°C]	ΔTm [5] [°C]	ΔTm [6] [°C]	ΔTm [7] [°C]	ΔTm [8] [°C]
NC(=O)C(CCCN=C(N)CCl)NC(=O)c1ccccc1 (stereo unspecified)	0.36	-3.15	0.18	-0.56	0.08	0.22	-2.39	1.03
CCS(=O)(=O)Cc1cnc(Oc2ccc(F)cc2F)c(-c2cc(C)c3c(=O)[nH]ccn23)c1	0.69	14.7	0.81	-0.35	1.96	0.23	-0.65	0.45
COC1CCN(C(=O)c2cc(Cc3n[nH]c(=O)c4ccccc34)ccc2F)CC1	0.56	-2.02	0.16	-0.31	0.09	0.51	-2.39	-0.67
COc1cc(C(=O)NCC2(N(C)C)CCCC2)cc(OC)c1OCc1ccccc1	0.81	-1.07	0.36	-0.21	-0.01	0.38	-0.99	3.25
COc1ccc(-c2ccc3c(c2)COC3=O)n2nc(C3(C(=O)OCC(C)C)CC3)nc12	0.4	2.58	0.54	0.04	-0.38	1.36	-1.67	0.5
CC(C)C(=O)c1c(C(C)C)nn2ccccc12	0.8	-2.97	0.95	0.19	-0.21	0.12	-2.35	0.7
Cc1nccn1CC1CCc2c(c3ccccc3n2C)C1=O (stereo unspecified)	0.4	-1.31	-0.09	-0.21	-0.4	0.1	-1.95	0.35
CC(C)[C@@H]1NC(=O)[C@H](Cc2ccc(O)cc2)NC(=O)[C@@H](CC(=O)O)NC(=O)S[C@@H](C(=O)O)NC(=O)[C@H]([C@H](C)O)NC(=O)[C@H](Cc2ccc(O)cc2)NC(=O)[C@H](Cc2c[nH]c3ccccc23)NC(=O)[C@H](CCCNC(=N)N)NC(=O)[C@H](Cc2c[nH]c3ccccc23)NC(=O)[C@H](C)NC(=O)[C@H](CO)NC(=O)[C@H](CCCNC(=N)N)NC(=O)[C@H]([C@H](C)O)NC(=O)[C@H](CC(N)=O)NC(=O)[C@H](Cc2ccc(O)cc2)NC1=O	0.39	-2.6	0.11	-0.3	-0.36	0.08	-2.45	-0.7
CCC(CC)(NC(=O)C(C)C)C(=O)N[C@@H](CCCNC(=N)N)C(=O)NC1(C(=O)NC(c2ccc(F)cc2)c2ccc(F)cc2)CCCC1	0.63	-1.92	-0.27	0.35	-0.5	-0.02	-0.05	-1.17
CC(C)(C)OC(=O)Nc1ccc(CNc2nccc(Nc3cc(C(=O)OC(C)(C)C)[nH]n3)n2)cc1	2.57	-0.88	5.67	0.13	0.97	-2.08	26.1	0.26
CN(CCOc1ccc(-c2ccc3c(c2)OCO3)cc1C(C)(C)C)CC(=O)O	0.97	-3.79	-0.18	-0.21	-0.2	0.46	-0.74	-0.19
O=C(c1ccc2[nH]ccc2c1)N1CCN(S(=O)(=O)c2ccc3[nH]c(=O)oc3c2)CC1	0.69	-2.8	-0.68	0.15	0	0.48	-1.69	-0.16
CC(=O)N[C@@H](CCCCNC(=O)CSCCNC(=O)CCNC(=O)[C@H](O)C(C)(C)COP(=O)(O)OP(=O)(O)OC[C@H]1O[C@@H](n2cnc3c(N)ncnc32)[C@H](O)[C@@H]1OP(=O)(O)O)C(N)=O	0.23	-2	-0.07	-0.41	-0.08	-0.01	-0.37	1.51
O=C(O)Cn1nnc(-c2ccc(CN(CCCCOc3ccc(CN4CCCC4)cc3)CCc3ccccc3)cc2)n1	0.12	-3.23	-1.15	0.14	-0.71	-0.45	-2.88	-1.13
CCCOc1ccc(CCc2nc3cc(-c4c(C)noc4C)ccc3n2CCN2CCOCC2)cc1	0.14	0.27	-1.68	0.28	1.16	0.33	-1.97	-1.29
Cc1nc(N)c2nnn(C[C@H]3CN(Cc4nccs4)CCO3)c2n1	0.44	-3.68	-0.07	-0.32	-0.34	0.04	-1.7	1.36
CCOc1ccc(Cc2cc([C@@H]3O[C@H](CO)[C@@H](O)[C@H](O)[C@H]3O)ccc2Cl)cc1	0.64	-1.76	-0.13	-0.16	-0.82	0.08	-2.13	-0.07
O=C(C=Cc1ccc(O)cc1)c1ccc(O)cc1O	6.6	1.51	1.64	1.31	2.87	1.33	1.81	-0.03
CCC(CC)N(CCN(C)C(=O)CCC(=O)O)Cc1cccc(C(=O)Nc2sc3c(c2C(=O)c2cnn(-c4ccc(Cl)c(C(F)(F)F)c4)c2)CCC(C)(C)C3)c1	-0.27	1.72	-0.99	-8.05	-4.31	-1.59	-8.72	1.42
CCCOc1cc(OCCCCN(C)C)cc(Oc2cc3c(cc2NS(=O)(=O)c2ccc(OC)c(OC)c2)n(C)c(=O)n3C)c1	0.57	0.5	0.09	0.22	0.59	0	-0.88	–

Compound	ΔTm [1] [°C]	ΔTm [2] [°C]	ΔTm [3] [°C]	ΔTm [4] [°C]	ΔTm [5] [°C]	ΔTm [6] [°C]	ΔTm [7] [°C]	ΔTm [8] [°C]
CNCCCN1c2ccccc2CCc2ccccc21	0.08	-2.59	-0.16	-0.01	-1.29	0.06	-1.87	0.96
COc1cccc(-c2nccc3c2CN(c2ccccc2)C3=O)c1	0.76	-1.35	-1.3	0.41	-2.56	-4.49	-4.93	-1.44
CC(=O)N[C@@H](CC(=O)O)C(=O)N[C@@H](CCC(=O)O)C(=O)N[C@H](C(=O)N[C@@H](CC(=O)O)C(=O)CCl)C(C)C	0.1	-2.64	-0.35	-0.06	0.4	-0.58	-1.91	-0.93
CN(C)Cc1ccc(-c2nc3cccc4c3n2CCNC4=O)cc1	0.45	0.14	0.42	-0.01	1.99	0.01	-0.64	0.79
O=C(Nc1c(Cl)cncc1Cl)c1ccc(OC(F)F)c(OCC2CC2)c1	0.75	-3.16	0.32	-0.3	0.27	0.36	-2.31	2.4
Cn1ncc(-c2nn(C)c3ncnc(N4CCC4)c23)c1-c1ccc(C(F)(F)F)cc1	0.03	-2.92	-1.77	-0.3	-1.09	0.4	-2.16	-2.31
C[C@]1(c2nc3c(C(N)=O)cccc3[nH]2)CCCN1	0.02	-2.57	-0.1	0.16	-0.63	-0.01	-1.66	1.28
N=C(N)SCc1ccc(CN2C(=O)C(=O)c3cc(Br)cc(Br)c32)cc1	-4.26	-11.4	0	-2.52	-2.8	-1.76	-5.55	0
OC[C@H]1O[C@@H](c2ccc(F)c(Cc3cc4ccccc4s3)c2)[C@H](O)[C@@H](O)[C@@H]1O	0.51	-3.4	0.04	-0.29	-0.62	0.05	-1.82	-0.42
CN(C)Cc1ccc(S(=O)(=O)n2ccc(/C=C/C(=O)NO)c2)cc1	0.75	-1.99	0.61	0.25	-0.79	-0.07	-0.28	-1.27
Nc1nc2cc(CC[C@H]3C[C@@H](n4ccc5c(N)ncnc54)[C@H](O)[C@@H]3O)ccc2cc1Br	2.92	-1.76	-4.38	4.13	-8.32	-17	-10	-0.53
CCCN(CCC)c1ccc(C=O)cc1Br	0.01	-2.88	-0.15	-0.24	-0.05	0.17	-2.25	-0.42
O=c1[nH][nH]c(=O)c2cc(OCc3ccsc3)ccc12	1.93	-2.87	0.73	-0.03	0.96	0.65	-1.5	0.51
CCCOc1cccc(Oc2cc3c(cc2NS(=O)(=O)c2cccc(C(=O)NCCOCCOCCOCC(=O)N[C@H](C(=O)N4C[C@H](O)C[C@H]4C(=O)NCc4ccc(-c5scnc5C)cc4)C(C)(C)C)c2)n(C)c(=O)n3C)c1	0.11	-8.44	-3.98	0.83	-4.03	0	-2.91	-3.82
Cn1c(=O)c2c(nc(N3CCNCC3)n2Cc2nnc(-c3ccc(Cl)c(Cl)c3)o2)n(C)c1=O	0.59	-3.55	0.01	0.33	-0.89	0.1	-0.39	-0.46
CCc1ccccc1NC(=O)CSC(=O)NNC(=O)[C@H](Cc1c[nH]c2ccccc12)NC(=O)OC(C)(C)C	1.95	-0.97	-0.07	0.05	4.75	-10.2	3.62	5.76
NC(=O)C1CN(CCCCC(c2ccc(F)cc2)c2ccc(F)cc2)CCN1CC(=O)Nc1c(Cl)cc(N)cc1Cl (stereo unspecified)	-3.72	-1.03	-3.44	-5.13	-5.78	-8.93	-8.05	4.39
NC(=O)c1ccc(Oc2ccc(C(N)=O)cc2)cc1	0.24	-0.98	-0.07	0.22	0.02	0.14	-1.15	-0.86
CNC(=O)c1cnc(N2CCC[C@H](N)C2)nc1Nc1cc(C(C)C)nc(C(C)C)c1	0.5	-1.65	0.07	1.75	-0.33	0.06	-0.12	-1
